Assay outcomes (PubChem)
CYP2C9 activ: CYP2C9 (human) activation; P11712; recombinant CYP2C9, luciferin-H conversion, luminescence; hits give high values; factor 1 = untreated enzyme, 0 = blocked; activation factor at 5 µM; hit rate 1.4% among 96,000; AID 1024;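 active = activation factor of 2 or more for CYP2C9 at a 5 µM dose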
Target sequence (P11712 whole entry, looked up): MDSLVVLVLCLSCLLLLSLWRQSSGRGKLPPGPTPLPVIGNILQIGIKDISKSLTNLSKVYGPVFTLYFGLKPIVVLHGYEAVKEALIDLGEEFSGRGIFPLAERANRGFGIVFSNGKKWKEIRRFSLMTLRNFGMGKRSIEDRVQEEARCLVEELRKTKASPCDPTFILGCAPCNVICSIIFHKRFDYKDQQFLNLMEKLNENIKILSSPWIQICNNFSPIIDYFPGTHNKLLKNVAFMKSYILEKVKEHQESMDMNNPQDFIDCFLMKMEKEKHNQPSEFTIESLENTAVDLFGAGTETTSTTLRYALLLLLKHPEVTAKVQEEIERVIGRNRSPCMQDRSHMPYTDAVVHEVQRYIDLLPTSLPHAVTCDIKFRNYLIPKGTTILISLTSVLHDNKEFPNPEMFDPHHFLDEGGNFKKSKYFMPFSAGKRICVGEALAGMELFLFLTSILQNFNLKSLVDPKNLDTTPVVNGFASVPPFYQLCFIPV
CYP2C19 activ: cytochrome P450 2C19 (human) activation | recombinant CYP2C19, luciferin-H EGE luminescence; hits give high values; 0 = fully inhibited enzyme, 1 = untreated enzyme | activation factor at 5 µM | 96,000 tested, under 10 active | AID 1025;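 active = activation factor of at least 2 at 5 µM in the primary screen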
DAT uptake mod: modulates human dopamine transporter uptake under cocaine. Q01959. hit rate 1.3% among 110,000. B-score at 10 µM. LLC-PK1 hDAT cells, [14C]-dopamine uptake with cocaine IC80; actives deviate in either direction;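 active = Z score or B-score, a plate-position-corrected score, falls beyond the plate's 99.7% confidence bounds, in either direction; inactive = both scores lie inside the 99.7% bounds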
D1 allo mod: D1 dopamine receptor (human) allosteric modulation. AID 641. B-score at 10 µM. P21728. hit rate 5.9% among 58,000. HEK293 D1, CRE-luciferase, dopamine EC30 potentiation; actives deviate in either direction;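 active = luminescence count or its row- and column-corrected plate score outside the 99.7% band of the plate's sample wells, on either side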
CYP2C19 inhib: human CYP2C19 inhibition | P33261 | CYP2C19 Supersomes, luciferin-H EGE luminescence, 30 min | inhibition, % at 5 µM | hit rate 21% among 96,000;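 active = CYP2C19 inhibition above a set limit at 5 µM in the primary screen, cut at about 50% in these data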
CYP2C9 inh: inhibitors of human CYP2C9; inhibition, % at 5 µM; P11712; CYP2C9 Supersomes, luciferin-H conversion, luminescence; hit rate 20% among 96,000;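 active = blocking of liver enzyme CYP2C9 beyond about 50% at 5 µM, limit read from the data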
A number is an active result; . = inactive; / = not tested or not shown. Most compounds without a hit are left out; they make up all but 28% or so of the library.

SMILES	CYP2C9 activ	CYP2C19 activ	DAT uptake mod	D1 allo mod	CYP2C19 inhib	CYP2C9 inh
CC1Cc2cc(/C(O)=C3/C(=O)C(=O)N(Cc4ccco4)C3c3cccs3)ccc2O1 (stereo not drawn)	.	.	.	.	.	.
Cc1nc(C)c(-c2csc(NCc3ccco3)n2)s1	2.7	.	.	.	69	.
Cc1ccc(C)c(S(=O)(=O)NCc2cccnc2)c1	/	/	.	.	/	/
CCC1=C[C@H]2CN(C1)Cc1c([nH]c3ccccc13)[C@@](C(=O)OC)(c1cc3c(cc1OC)N(C)[C@H]1[C@@](O)(C(=O)OC)[C@H](OC(C)=O)[C@]4(CC)C=CCN5CC[C@]31[C@@H]54)C2	/	/	.	/	/	/
COC(=O)C1=C(C)NC2=C(C(=O)CCC2)C1c1ccsc1 (stereo not drawn)	.	.	.	.	.	.
Cn1c(=O)oc2cc(S(=O)(=O)Nc3cccc4c3CCCC4)ccc21	2.4	.	.	.	66	.
N#Cc1c(SCC(N)=O)nsc1SCc1ccc(Cl)cc1	.	.	.	.	.	.
CN(C)S(=O)(=O)N(CC(=O)N(Cc1ccccc1)Cc1ccccc1)c1ccccc1	.	.	.	/	81	85
COc1ccc(C(=O)OCCN2C(=O)c3ccccc3C2=O)cc1	.	.	.	.	93	72
COc1ccc(S(=O)(=O)N(CC(=O)Nc2cc(C)on2)Cc2ccccc2)cc1	.	.	.	.	81	.
O=C(CN1CCN(c2ncc(C(F)(F)F)cc2Cl)CC1)N1CCN(c2ncc(C(F)(F)F)cc2Cl)CC1	.	.	.	/	62	82
Cc1cc(NC(=O)CCC(=O)N(C2CC2)C2(C(=O)NC3CCCC3)CCC(C)CC2)no1 (stereo not drawn)	.	.	.	.	58.6	71.2
COC(=O)c1ccc(CSc2ncnc3c2sc2nc(N4CCOCC4)c4c(c23)CCCC4)o1	/	/	.	/	/	/
COC(=O)C1=C2c3[nH]c4ccccc4c3CCN2C(=O)CC1	/	/	.	/	/	/
COc1ccc(/C=N/N2CCN(c3ccncc3S(=O)(=O)N3CCCCC3)CC2)cc1	.	.	.	/	.	.
Cc1nc(C(=O)NC2CCCCC2)sc1C1(C)CC(c2cccnc2)=NO1 (stereo not drawn)	/	/	.	/	/	/
OCC[C@@H]1C[C@@H](O)[C@H](O)[C@]2(CCCO2)O1	/	/	.	/	/	/
CCN(CC(=O)NCc1cccs1)S(=O)(=O)c1cccc(C(C)=O)c1	.	.	-7.46	.	.	.
Oc1ccccc1C(=S)N1CCCCC1	.	.	.	.	78	.
Cc1cc(S(=O)(=O)Nc2ccc(F)cc2)c(C)s1	.	.	.	/	84.2	51.0
COC(=O)CSc1nc(N2CCCCC2)c2c(c1C#N)CCCC2	.	.	.	.	68.5	89.6
Cn1c(=O)c2c(ncn2Cc2ccccc2)n(C)c1=O	/	/	.	/	/	/
Cc1cc(N2CCN(C)CC2)nc2ccc(NC(=O)c3ccc(Br)o3)cc12	.	.	.	-4.2	.	.
CCOC(=O)n1c(=O)oc2cc(S(=O)(=O)N3CCCCC3)ccc21	/	/	.	.	/	/
CCOC(=O)N1CCN(c2nc(N(c3ccccc3)c3ccccc3)nc(-n3ccnc3)n2)CC1	/	/	/	.	/	/
SMILES	CYP2C9 activ	CYP2C19 activ	DAT uptake mod	D1 allo mod	CYP2C19 inhib	CYP2C9 inh
COc1cc(OC)cc(C(=O)OCc2cc3ccccc3[nH]c2=O)c1	.	.	.	.	.	.
CC(/C=N/NC(=O)c1cc(-c2ccncc2)nc2ccccc12)=C\c1ccco1	.	.	/	/	96	100
O=C(N/N=C/c1ccc(F)cc1)c1ccc(Br)cc1	.	.	.	/	.	.
COc1ccc(NC(=O)c2cc3ccccn3n2)cc1	.	.	.	-4.74	.	.
Cn1nc(-c2ccc(C(=O)Nc3cccnc3)cc2)c2ccccc2c1=O	.	.	.	.	58.5	53.3
NS(=O)(=O)c1ccc(CCNC(=O)NC2(C(F)(F)F)Oc3ccccc3O2)cc1	/	/	-6.7	.	/	/
O=C(O)c1nc(N2CCCC2)ncc1Cl	.	.	.	/	.	.
CS(=O)(=O)N1CCC(C(=O)NCC2CCCO2)CC1 (stereo not drawn)	.	.	.	.	.	.
CC(OC(=O)c1cccnc1SCc1cc(=O)n2ccccc2n1)c1ccccn1 (stereo not drawn)	.	.	.	/	.	60
COc1ccc(N2CCN(C(=O)CSc3nnc(C)c(=O)[nH]3)CC2)cc1	.	.	.	.	.	.
O=C(NCc1ccc(F)cc1)C(=O)NCC1OCCN1C(=O)c1ccc(Cl)cc1 (stereo not drawn)	/	/	2.43	/	/	/
CC(C)C[C@H](N)c1nnc(S(=O)(=O)Cc2ccc(F)cc2)o1	.	.	.	.	.	.
Cc1cccc(N(C)S(=O)(=O)c2ccc3c(c2)CCC(=O)N3)c1	.	.	.	.	.	.
CCOC(=O)c1c(-c2ccc(C)o2)csc1NC(=O)COC(=O)c1ccc(NC(N)=O)cc1	.	.	.	/	.	91
O/N=C/c1ccccc1Oc1ccccc1	.	.	.	/	73	.
Cn1c(/C(C#N)=C(\O)COc2ccc3ccccc3c2)nc2ccccc21	.	.	.	.	.	.
O=C(NCc1ccco1)c1ccc2ccccc2c1	.	.	.	.	.	.
Brc1cnn(-c2nc(N3CCOCC3)nc(N3CCOCC3)n2)c1	/	/	/	3.56	/	/
CCCc1ccc(C(C)NC(=O)c2cnccn2)cc1 (stereo not drawn)	.	.	.	.	76.5	52.6
COc1ccccc1NC(=O)CN(c1ccccc1F)S(C)(=O)=O	.	.	.	.	.	.
Cc1cc(-c2cc(C(=O)NCc3ccccc3)on2)nc(NCC2CC2)n1	/	/	.	/	/	/
O=C(c1cc2ccccc2oc1=O)N1CCN(CCc2ccccc2)CC1	.	.	.	.	.	.
CCCCOC(=O)c1ccc(NC(=O)CSC2=Nc3ccccc3C3CC=NN23)cc1 (stereo not drawn)	.	.	.	/	.	85.8
COCCn1nnnc1C(c1ccccc1OC)N1CCN(c2ccccc2F)CC1 (stereo not drawn)	.	.	.	.	.	.
O=C(O)Cn1c(SCCOc2ccccc2)nc2ccccc21	.	.	.	.	.	.
SMILES	CYP2C9 activ	CYP2C19 activ	DAT uptake mod	D1 allo mod	CYP2C19 inhib	CYP2C9 inh
O=C(Cn1cnc2ccccc2c1=O)Nc1nnc(SCc2ccccc2)s1	.	.	.	/	.	.
CCCCc1nc2ccccc2n1Cc1nnc2n1-c1ccccc1SC2	.	.	.	.	91	92
CCOC(=O)c1cccc(NC(=O)c2c(N)n(C)c(=O)[nH]c2=O)c1	/	/	.	/	/	/
Cc1noc(C)c1COc1ccc(C(=O)OCC(=O)c2ccc3c(c2)OCCO3)cc1	.	.	.	.	.	.
CC1CCN(C(=O)CSc2ccc3nnc(-c4ccccc4)n3n2)CC1	/	/	/	.	/	/
COc1ccc(C)cc1NC(=O)CSc1nnc(CC(=O)Nc2ccccc2C)n1C	.	.	.	/	66	.
Clc1ccc2c(c1)CNc1c(ncnc1N1CCOCC1)O2	.	.	.	.	99	56
O=S(=O)(c1cccc2cccnc12)N1CCN(c2ccccc2)CC1	2.8	.	.	/	99	.
O=C(O)C[C@@H](O)C(=O)O	/	/	.	/	/	/
